Results filed as inconclusive are left out. Calls come from the whole dose curve; as a rule, active = well fitted inhibition curve with a large enough effect; inconclusive = small, poorly fitted or top-dose-only effect; inactive = flat fitted curve, though single readings scatter.
target: Luciferin 4-monooxygenase (Photinus pyralis) (UniProt P08659); test: Biochemical firefly luciferase enzyme assay for NPC (AID 624030);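 note: purified P. pyralis luciferase at 10 nM with luciferin and ATP substrate; 0% = DMSO and -100% = full luciferase inhibition by PTC124 control; nearly all actives have a fitted effect of over 70% in size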; settings: purified P. pyralis luciferase, luminescence, 5 min; series mostly up to 58.6 µM; activity change, negative = inhibition: at the top concentration
Outline: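 Direct inhibition of firefly luciferase enzyme (10 nM final, 50 mM Tris Acetate) assessed by luminescence within 5 minutes. Percent activity scaled between DMSO and PTC124 positive control, with concentration-effect curves classified by fit quality and response.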

Chain of Luciferin 4-monooxygenase (Photinus pyralis) (P08659 whole entry, looked up): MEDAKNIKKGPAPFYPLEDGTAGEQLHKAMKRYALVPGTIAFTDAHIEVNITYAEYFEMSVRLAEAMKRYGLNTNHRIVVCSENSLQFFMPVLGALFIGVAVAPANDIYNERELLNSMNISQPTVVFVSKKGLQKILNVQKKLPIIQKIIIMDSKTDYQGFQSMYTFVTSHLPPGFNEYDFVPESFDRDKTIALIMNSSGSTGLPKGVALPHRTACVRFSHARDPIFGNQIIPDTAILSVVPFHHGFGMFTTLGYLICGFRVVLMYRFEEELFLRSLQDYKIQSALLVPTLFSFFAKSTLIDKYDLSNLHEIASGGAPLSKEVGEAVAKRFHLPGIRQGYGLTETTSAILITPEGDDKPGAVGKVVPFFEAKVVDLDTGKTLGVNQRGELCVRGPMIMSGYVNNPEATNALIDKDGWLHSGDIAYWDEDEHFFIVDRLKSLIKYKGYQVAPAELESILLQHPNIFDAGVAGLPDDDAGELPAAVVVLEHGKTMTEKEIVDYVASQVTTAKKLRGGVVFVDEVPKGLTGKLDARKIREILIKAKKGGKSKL

Activity change, negative = inhibition, inactive:
CC(C)=CCC/C(C)=C\CC/C(C)=C\CC/C(C)=C\CC1=C(C)C(=O)c2ccccc2C1=O -5.07%, OC[C@H]1O[C@H](OC/C=C/c2ccccc2)[C@H](O)[C@@H](O)[C@@H]1O -0.742%, CC(=O)C[C@H]1[C@H](O[C@H]2[C@H](OC(C)C(=O)N[C@@H](C)C(=O)N[C@H](CCC(=O)N[C@@H](CCCCN)C(=O)N[C@H](C)C(=O)O)C(N)=O)[C@@H](NC(=O)O)C(O)O[C@@H]2CO)O[C@H](CO)[C@@H](O)[C@@H]1O (stereo not given in full) 14.9%, CSCCC(NC(=O)[C@H](Cc1c[nH]c2ccccc12)NC(=O)CNC(=O)[C@H](CCSC)NC(=O)[C@H](Cc1ccc(OS(=O)(=O)O)cc1)NC(=O)[C@@H](N)CC(=O)O)C(=O)N[C@@H](CC(=O)O)C(=O)N[C@@H](Cc1ccccc1)C(N)=O (stereo not given in full) -12.5%, CO[C@@H]1[C@@H](OC2OC(C)C(OC3CC(C)(O)C(O)C(C)O3)C(N(C)C)C2O)[C@@H](CC=O)C[C@@H](C)[C@@H](OC2CCC(N(C)C)C(C)O2)/C=C/C=C/C[C@@H](C)OC(=O)C[C@H]1OC(C)=O (stereo not given in full) -0.0945%, C=C1C[C@@H]2[C@H]3CCC4=CC(=O)C=C[C@]4(C)[C@@]3(F)[C@@H](O)C[C@]2(C)[C@]1(O)C(=O)COC(C)=O -0.679%, CO/N=C1\C[C@]2(C[C@@H]3C[C@H](C/C=C(/C)C[C@@H](C)/C=C\C=C4\CO[C@@H]5[C@@H](O)C(C)=C[C@@H](C(=O)O3)[C@]45O)O2)O[C@@H](/C(C)=C/C(C)C)[C@H]1C -2.95%, CCCC(=O)O[C@]1(C(=O)COC(=O)CC)CC[C@@H]2[C@@H]3CCC4=CC(=O)CC[C@]4(C)[C@H]3[C@@H](O)C[C@@]21C 54.4%, CN1CC[C@H](c2c(O)cc(O)c3c(=O)cc(-c4ccccc4Cl)oc23)[C@@H](O)C1 -13.6%, COc1ccc(CCNC[C@H](O)COc2cccc(C)c2)cc1OC -1.54%, CC(=O)OCC(=O)C1(O)CCC2C3CCC4=CC(=O)CCC4(C)C3C(O)CC21C (stereo not given) -5.54%, C[N+]1(C)CCC(OC(=O)CC(O)(c2ccccc2)C2CCCC2)C1 (stereo not given) 0.887%, C#C[C@@]1(OC(C)=O)CC[C@H]2[C@@H]3CCC4=CC(=O)CC[C@@H]4[C@H]3CC[C@@]21C 0.854%, CCCC(=O)O[C@]1(C(=O)COC(=O)CC)[C@@H](C)C[C@H]2[C@@H]3CCC4=CC(=O)C=C[C@@]4(C)[C@@]3(F)[C@H](O)C[C@@]21C -3.09%, CO[C@@H]1[C@@H]([C@H](C)[C@@H]2O[C@@]3(CC[C@@](C)([C@H]4CC[C@@](C)([C@H]5O[C@H]([C@H]6O[C@](C)(O)[C@H](C)C[C@@H]6C)C[C@H]5O[C@H]5C[C@@H](OC)[C@H](OC)[C@@H](C)O5)O4)O3)C[C@@H](O)[C@@H]2C)O[C@@](O)(CC(=O)O)[C@H](C)[C@H]1OC -1.07%, CCN(CC)CCOc1ccc(/C(=C(/Cl)c2ccccc2)c2ccccc2)cc1 6.1%, Fc1ccc(C2CCNCC2COc2ccc3c(c2)OCO3)cc1 (stereo not given) 8.57%, CC1(C)C(C(=O)O)N2C(=O)CC2S1(=O)=O (stereo not given) 2.81%, CN(Cc1ccc(C(C)(C)C)cc1)c1cccc2ccccc12 -0.503%, CCN1CCC[C@@H]1CNC(=O)c1cc(S(=O)(=O)CC)ccc1OC -2.47%, CO/N=C(\C(=O)N[C@@H]1C(=O)N2C(C(=O)OCOC(=O)C(C)(C)C)=C(C)CS[C@H]12)c1csc(N)n1 1.8%, COc1cc(/C=C/C(=O)O[C@H]2CC[C@]34C[C@]35CC[C@]3(C)[C@@H]([C@H](C)CCC=C(C)C)CC[C@@]3(C)C5CCC4C2(C)C)ccc1O (stereo not given in full) -0.729%, CO[C@H]1[C@@H](O)[C@H](N)[C@@H](O[C@H]2O[C@@H]([C@H](C)N)CC[C@H]2N)[C@H](O)[C@@H]1N(C)C(=O)CN 10.6%, CC[C@@H]1OC(=O)C[C@H](O)[C@@H](C)[C@@H](O[C@H]2O[C@@H](C)[C@H](O[C@@H]3C[C@](C)(O)[C@H](O)[C@@H](C)O3)[C@@H](N(C)C)[C@@H]2O)[C@@H](C=O)C[C@@H](C)C(=O)/C=C/C(C)=C[C@@H]1CO[C@H]1O[C@@H](C)[C@H](O)[C@H](OC)[C@@H]1OC 1.17%, CC(=O)O[C@H]1C[C@@H]2CC[C@@H]3[C@H](CC[C@]4(C)[C@H](OC(C)=O)[C@@H](N5CC[N+](C)(C)CC5)C[C@@H]34)[C@@]2(C)C[C@@H]1N1CC[N+](C)(C)CC1 7.44%

— PubChem BioAssay (NCATS)
